The panel holds about 79,000 compounds, 15% with a hit somewhere; the sample as a whole holds those more often. Values without a mark were called inactive. Calls of active or inactive are those of the source. No stated cut-off is given here; in the data, active means growth inhibition above about 70%; inactive means the rest.
Legend:
[1] = NCI Yeast Anticancer Drug Screen. Data for the rad50 strain (AID 155);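 further: 0% = growth of vehicle-only cultures of the same strain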; conditions: S. cerevisiae rad50 strain growth inhibition, stronger effect = higher value; at 50.0 µM unless noted
Outline: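 Growth of the mutant yeast was measured after compound exposure and referenced to vehicle-treated cultures.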

[2] = NCI Yeast Anticancer Drug Screen. Data for the mec2-1 strain (AID 157); conditions: S. cerevisiae mec2-1 strain, stronger effect = higher value; at 50.0 µM unless noted
Outline: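 Cells of the genetically defined mec2-1 yeast strain are incubated with test compound. Inhibition of growth is calculated against vehicle-treated controls.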

[3] = NCI Yeast Anticancer Drug Screen. Data for the sgs1 mgt1 strain (AID 161);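 further: 0% = growth of cultures given vehicle only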; conditions: S. cerevisiae sgs1 mgt1 strain, stronger effect = higher value; at 50.0 µM unless noted
Outline: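 Mutant yeast exposed to compound; growth scored against vehicle-only wells.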

[4] = NCI Yeast Anticancer Drug Screen. Data for the cln2 rad14 strain (AID 165);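 further: 0% = growth equal to vehicle treated cultures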; conditions: S. cerevisiae cln2 rad14 strain, stronger effect = higher value; at 50.0 µM unless noted
Outline: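 The screen exposed genetically defined yeast (cln2 rad14) to test compounds and scored growth inhibition relative to vehicle-treated controls.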

[5] = NCI Yeast Anticancer Drug Screen. Data for the bub3 strain (AID 167); conditions: S. cerevisiae bub3 mutant strain, stronger effect = higher value; at 50.0 µM unless noted
Outline: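 Whole-cell yeast assay. The mutant strain was incubated with compounds, and growth inhibition was determined by comparison with vehicle-treated cells.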

[6] = NCI Yeast Anticancer Drug Screen. Data for the mlh1 rad18 strain (AID 175); conditions: S. cerevisiae mlh1 rad18 strain growth inhibition, stronger effect = higher value; at 50.0 µM unless noted
Outline: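 Compound-treated yeast growth, normalised to vehicle controls. Strain bears defined DNA repair mutations.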

| Compound | growth inhibition [1] | growth inhibition [2] | growth inhibition [3] | growth inhibition [4] | growth inhibition [5] [%] | growth inhibition [6] |
| --- | --- | --- | --- | --- | --- | --- |
| Cc1ccc(S(=O)(=O)NC(=O)NNc2ccc(F)cc2)cc1 | 2.5% | 2.15% | 1.65% | 17.9% | -12.1 | 42.5% |
| O=C1C2=C(C(=O)C3=C1C1CCC3C1)C1CCC2C1 | 4.1% | -34.1% | -11.7% | -15.2% | -5.25 | 0.7% |
| CC(=O)Oc1ccc(Cc2ccccc2)cc1 | 47% | 33.5% | 48.2% | -49.2% | 32.9 | 49.1% |
| C1=CC(=CN2CCc3ccccc3C2)C=C1 | 2.55% | -8.45% | 3.05% | -6.95% | -9.2 | 6.05% |
| CC1=NN(C(=O)Nc2ccc(Cl)cc2)C(=O)C2CCC(=O)N12 (stereo not given) | 2.6% | 0.6% | 1.1% | 2.7% | -0.45 | 27% |
| CC1=N/C(=C\c2cccc([N+](=O)[O-])c2)C(=O)O1 | -6.9% | -30.8% | 5.1% | 3.35% | -10.7 | 13.5% |
| N#Cc1ccc(Nc2cnc3cc(N)ccc3n2)cc1 | 38.6% | -10.2% | 13.6% | 18% | 12.8 | 34.6% |
| CCN(CC)CCNc1cc(OC)c(OC)cc1[N+](=O)[O-] | -35% | 14.4% | 5.7% | -7.45% | -0.45 | -15% |
| CCCC(C)C(=O)OCc1ccccc1 (stereo not given) | 16.6% | -9.5% | 5.35% | -13.7% | 6.7 | 5% |
| CCOC(=O)C(C)NC(=O)NC12CC3CC(CC(F)(C3)C1)C2 (stereo not given) | 31.3% | 10.6% | 3.1% | 6.35% | 8.45 | -0.2% |
| Cc1cccc(C)c1NC(=O)Nc1ccccc1C(N)=O | 4.85% | 22.8% | 35.5% | -6.75% | 17.1 | -17.4% |
| N#Cc1c(-c2ccccc2)[nH]c2ccccc2c1=O | 54.7% | 55.4% | 2.05% | 11.3% | -3.65 | -17.5% |
| COc1cc2c(=O)[nH]c3cc(N)ccc3c2cc1N | 9.6% | 7.9% | -4.2% | -7.8% | -3.95 | 0.6% |
| O=C(O)CCC(=O)N1c2ccccc2CC1c1c[nH]c2ccccc12 (stereo not given) | -8.45% | -13.9% | -6.55% | 18.6% | 2 | 5.6% |
| CCCCCC(=O)OC(c1ccc(Cl)cc1)c1ccc(Cl)cc1 | -5.2% | -26.2% | 5.5% | 12.6% | 26.8 | 5.3% |
| CC(Nc1ncc2c(n1)-c1ccccc1OC2)C(=O)O (stereo not given) | -2.45% | 2.1% | -11.4% | -7.8% | -31.4 | 16.3% |
| O=C(Nc1ccc(S(=O)(=O)Nc2nccs2)cc1)c1ccncc1 | -0.05% | -11.3% | 22.3% | 19.1% | 28.3 | 12% |
| COc1ccc(C(C)c2cc(N=NC(N)=O)c(OC)cc2O)cc1 (stereo not given) | -2.7% | -3.6% | -4.1% | -4.25% | 16.9 | 12.7% |
| CC1Cc2c(n[nH]c2CC2CC(=O)NC(=O)C2)C(C)C1 (stereo not given) | 8.6% | -2.35% | 4% | -15.7% | 29.4 | 17.8% |
| Cn1cnc([N+](=O)[O-])c1Sc1nc2cc(Cl)c(F)cc2[nH]1 | -35.6% | -27.9% | -31.9% | 8.5% | -25.1 | -29.4% |

| Compound | growth inhibition [1] | growth inhibition [2] | growth inhibition [3] | growth inhibition [4] | growth inhibition [5] [%] | growth inhibition [6] |
| --- | --- | --- | --- | --- | --- | --- |
| O=C(COc1ccc(Cl)cc1)Nc1cc(Cl)c(Cl)cc1Cl | -1.55% | -7.2% | 3.1% | -17.7% | 11.2 | 1.3% |
| C=C1c2nc3ccccc3n2C=C(c2ccccc2)N1c1ccc(OC)cc1 | -6.5% | 15.3% | -9.25% | -5.85% | 17.5 | 7.05% |
| CCCCCCCCN(CCCCCCCC)CC(O)c1cc(Cl)c(Cl)c(Cl)c1 (stereo not given) | 24.1% | 12.3% | 47.4% | 53.9% | 18.6 | 33% |
| CSCCC(NC(=O)OCc1ccccc1)C(=O)O (stereo not given) | -31.4% | -0.6% | 5.05% | -25.2% | -4.5 | -4.45% |
| C=C1CC2C=CC1C2 (stereo not given) | 3.65% | -25.4% | 1.3% | 0.25% | -15.8 | 2.85% |
| Cc1cc[n+](CCC(N)=O)cc1 | -10.8% | -30.8% | -3% | 1.85% | -16.9 | -19.9% |
| C=CCNC1=C(NC(C)=O)C(=O)c2ccccc2C1=O | 16.1% | 0.95% | 4.8% | -31.2% | 28.6 | 12.4% |
| Cc1cc([N+](=O)[O-])c(Nc2ccc(C)c(Cl)c2)c([N+](=O)[O-])c1 | 8.15% | 36.7% | 29.6% | -8.05% | 52.1 | 33.6% |
| C=C(C)[C@H]1CC(=O)[C@@]2(C)C[C@H]3O[C@]3(C)CC/C=C(\C)CC[C@H]12 | 20.2% | 14.4% | 33.2% | 15.1% | 31.1 | 51.5% |
| CS(=O)(=O)OCCN(CCOS(C)(=O)=O)c1ccc(C=Nc2ccc(C(=O)O)c(O)c2)cc1 | 84.3% (active) | 84.5% (active) | 79.5% (active) | 78.7% (active) | 19.8 | 94% (active) |
| CC(C)OC(=O)CC1NS(=O)(=O)c2ccccc21 (stereo not given) | 3.9% | 1% | -9.7% | 24.6% | -16.6 | 20.6% |
| O=C1CSC(c2cc([N+](=O)[O-])ccc2Cl)N1c1nncs1 (stereo not given) | 22.1% | 15.6% | 37.2% | 19.1% | 21.7 | 28.4% |
| NC(=S)c1ccc2ccccc2c1 | 9.95% | 13.9% | 15.1% | 6.15% | 15.2 | 9.2% |
| COc1c(OC2OC(CO)C(O)C(O)C2O)cc2c(c1OC)-c1ccc(OC)c(=O)cc1[C@@H](NC(C)=O)CC2 (stereo not given in full) | -4.2% | 9.6% | 3.8% | 3.65% | -0.1 | 8.05% |
| N#Cc1ccc(OC(=O)Nc2ccc(F)cc2)cc1 | -4.1% | -14.2% | 12.2% | 18.6% | 10.7 | 8.8% |
| C/C(=N\N/C=N/S(=O)(=O)c1ccccc1)c1ccccc1 | -12.2% | 4.55% | -6.35% | 5.6% | 0.55 | -1.55% |
| CC(=O)OC1c2ccccc2CCCCCCC12OCCO2 (stereo not given) | -25.1% | -36.4% | -53.2% | 1.8% | -36.3 | -7.25% |
| N=C(N)c1ccc(NC(=S)Nc2ccc(C(=N)N)cc2)cc1 | 43.1% | 21.3% | 32.1% | 7.35% | 16.4 | 31.8% |
| CCN(CC)N=Nc1ccc(C(=O)O)cc1 | 9.55% | 1.7% | -10.1% | -8.8% | 5.85 | -2% |
| COc1ccccc1NC(=O)C(/C=N/C(=S)NNC(C)=O)=C(/C)O | 0.7% | -16.2% | -27% | -5.9% | -12.6 | 2.45% |
